The results in this text go back to PubChem BioAssay (EPA / NIEHS).

For orientation: AC50 means the midpoint of the concentration-response curve, whichever way the signal moves.

Where “and” joins values, the source holds several entries; their conditions need not be identical. Equal values may be shown once. The source holds several records for some structures; these can differ, active in one and inactive in another. Calls of active or inactive are those of the source. How the source made its calls: active means hit-call score of the fitted dose curve at least 0.9, where 1 is the maximum; inactive means score below 0.9.

Read-out in the assay: Monokine induced gamma interferon (MIG), CXCL9 (gene 4283)
The assay can be described thus: BSK_hDFCGF_MIG: BioMAP Diversity Plus: hDFCGF Assay for Monokine induced gamma interferon (MIG) Biomarker Activity (AID 2283063). Conditions: primary human foreskin fibroblasts; actives raise or lower the signal. The procedure:
BSK_hDFCGF is a cell-based, multiplexed-readout assay that uses foreskin fibroblast, a human skin primary cell, with measurements taken at 24 hours after chemical dosing in a 96-well plate.BSK_hDFCGF_MIG is an assay component measured in the BSK_hDFCGF assay. It measures MIG antibody related to regulation of gene expression using ELISA technology.Data from the assay component BSK_hDFCGF_MIG was analyzed into 1 assay endpoint. This assay endpoint, BSK_hDFCGF_MIG, was analyzed with bidirectional fitting relative to DMSO as the negative control and baseline of activity. Using a type of binding reporter, gain or loss-of-signal activity can be used to understand changes in the signaling as they relate to the gene CXCL9. Furthermore, this assay endpoint can be referred to as a primary readout, because this assay has produced multiple assay endpoints where this one serves a signaling function. To generalize the intended target to other relatable targets, this assay endpoint is annotated to the cytokine intended target family, where the subfamily is chemotactic factor.
The levels of cell surface (or secreted, indicated by the prefix "s") biomarker endpoints were measured by ELISA. Overt cytotoxicity to cells in confluent adherent cultures (all systems other than the BT system) was assessed by measuring total protein levels using sulforhodamine B (SRB) staining in parallel cultures at the time of biomarker measurements, indicated as SRB endpoints. For proliferation assays for adherent cell types, individual cell types are cultured at sub-confluence and relative cell numbers quantified by SRB staining at time points optimized for each system (48 h: 3C and CASM3C systems; 72 h: BT and HDF3CGF systems; 96 h: SAg system). SRB was performed by staining cells with 0.1% SRB after fixation with 10% TCA and reading wells at 560 nm.Viability and proliferation of PBMC (T cells) was quantified by Alamar Blue reduction for the SAg and BT systems. For PBMC viability (referred to as PBMC Cytotoxicity within the assay endpoint names), cells were plated (75,000/well in a 96-well plate) and then chemical samples added for 1 h before addition of activators, SEB and TSST-1 (20 ng/mL final concentration each). Cells were incubated for 90 h. Then, Alamar Blue (20 uL/well) (Invitrogen, Cat DAL1100) was added for 6 h, and the plates were read with a fluorescence microplate reader at 546/580 nm (excitation/emission). For PBMC proliferation, cells were plated and activated as above but incubated for only 16 h prior to addition of Alamar Blue. Plates were read after 6 h.
In the case of `CCOP(=S)(OCC)SCn1c(=O)oc2cc(Cl)ccc21`, the outcome was inactive.
Consider `Cc1ccc(-c2c(Cl)nc(C#N)n2S(=O)(=O)N(C)C)cc1`, for which the result was inactive.
As to `Cc1c(F)c(F)c(COC(=O)C2C(/C=C(\Cl)C(F)(F)F)C2(C)C)c(F)c1F` (stereo not given), the result was inactive.
As for `CCCN(CCC)c1c([N+](=O)[O-])cc(S(N)(=O)=O)cc1[N+](=O)[O-]`, the outcome was inactive; the AC50 is 32 µM (active) and 34.1 µM (active).
Consider `COC(=O)C(C)Oc1ccc(Oc2ccc(Cl)cc2Cl)cc1` (stereo not given), for which the outcome was inactive.
`COc1ccc(C(c2ccc(OC)cc2)C(Cl)(Cl)Cl)cc1`: the result was inactive.
Take `CC(C)C1(C)N=C(c2nc3ccccc3cc2C(=O)O)NC1=O` (stereo not given): the outcome was inactive.
Same read-out and setting: the entry for `CCOC(=O)CC(SP(=S)(OC)OC)C(=O)OCC` (stereo not given) is “inactive”; for `CC(C)Oc1cc(-n2nc(C(C)(C)C)oc2=O)c(Cl)cc1Cl` it is “inactive”; for `CCNc1nc(Cl)nc(NC(C)C)n1` it is “inactive”.
For the molecule `CNC(=O)ON=CC(C)(C)SC`, the outcome was inactive.
The same measure, in the same setting: the entry for `CCCCNC(=O)n1c(NC(=O)OC)nc2ccccc21` is “inactive”; for `COC(=O)c1ccccc1C(=O)OC` it is “inactive”.
Take `CC1COC(Cn2cncn2)(c2ccc(Oc3ccc(Cl)cc3)cc2Cl)O1` (stereo not given): the AC50 is 31.1 µM (active).
`CCON=C(CC)C1=C(O)CC(c2c(C)cc(C)cc2C)CC1=O` (stereo not given): the result was inactive.
For `CON(C)C(=O)Nc1ccc(Cl)c(Cl)c1`, the outcome was inactive.
Take `C=CCC1=C(C)[C@@H](OC(=O)[C@@H]2[C@@H](C=C(C)C)C2(C)C)CC1=O`: the concentration at half-maximal activity (AC50) was 31.6 µM (active).
Consider `N#CC(CCc1ccc(Cl)cc1)(Cn1cncn1)c1ccccc1` (stereo not given), for which the result was inactive.
Still for that read-out and setting: the value for `Cc1cc(Cl)ccc1OCC(=O)O` was “inactive”; that for `CCOC(=O)C(Cl)Cc1cc(-n2nc(C)n(C(F)F)c2=O)c(F)cc1Cl` (stereo not given) was “inactive”; that for `CCOc1cc(Oc2ccc(C(F)(F)F)cc2Cl)ccc1[N+](=O)[O-]` was “inactive”.
In the case of `CO/C=C(/C(=O)OC)c1ccccc1Oc1cc(Oc2ccccc2C#N)ncn1`, the result was inactive.
For `CN(C)C(=S)SSC(=S)N(C)C`, the AC50 was 3.01 µM (active).
As to `Oc1ccccc1-c1ccccc1`, the result was inactive.
For `OC(c1ccc(Cl)cc1)(c1cncnc1)c1ccccc1Cl` (stereo not given), the result was inactive.
On the same count and under the same terms, the entry for `COc1nc(C)nc(NC(=O)NS(=O)(=O)c2ccccc2CCC(F)(F)F)n1` is “inactive”.
As to `N#Cc1nn(-c2c(Cl)cc(C(F)(F)F)cc2Cl)c(N)c1S(=O)C(F)(F)F` (stereo not given), the outcome was inactive.
Still for that read-out and setting: the entry for `CC(C)(C)c1ccc(CSc2cnn(C(C)(C)C)c(=O)c2Cl)cc1` is “inactive”.
In the case of `CS/C(C)=N/OC(=O)N(C)SN(C)C(=O)O/N=C(\C)SC`, the concentration at half-maximal activity (AC50) was 11 µM (active).
For `O=C(Nc1ccccc1)Nc1ccnc(Cl)c1`, the outcome was inactive.
The same measure, in the same setting: the value for `O=C(O)c1nc(Cl)ccc1Cl` was “inactive”; that for `CCNc1nc(Cl)nc(NCC)n1` was “inactive”.
In the case of `CCc1nn(C)c(C(=O)NCc2ccc(C(C)(C)C)cc2)c1Cl`, the half-maximal activity concentration (AC50) was 33.7 µM (active).
Turning to `N#Cc1cc(Br)c(O)c(Br)c1`, the result was inactive.
With `COP(=S)(OC)Oc1nc(Cl)c(Cl)cc1Cl`, the concentration at half-maximal activity (AC50) is 14.9 µM (active).
As to `COc1cnc(OC)n2nc(NS(=O)(=O)c3c(OCC(F)F)cccc3C(F)(F)F)nc12`, the outcome was inactive.
Take `COP(N)(=O)SC` (stereo not given): the result was inactive.
Take `CCCC1COC(Cn2cncn2)(c2ccc(Cl)cc2Cl)O1` (stereo not given): the result was inactive.
Same read-out and setting: the value for `C=CC1(C)OC(=O)N(c2cc(Cl)cc(Cl)c2)C1=O` (stereo not given) was “inactive”.
